The panel holds about 79,000 compounds, 15% with a hit somewhere; the sample as a whole holds those more often. A number with no mark means an inactive call. Active and inactive are the calls of the source. No stated cut-off is given here; in the data, active means growth inhibition above about 70%; inactive means the rest.

A short description of the first test: NCI Yeast Anticancer Drug Screen. Data for the mlh1 rad18 strain (AID 175). To be noted: S. cerevisiae mlh1 rad18 strain growth inhibition; at 5.0 µM (retest, dose inferred, filed as 0.5); active compounds read high. Summed up:
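Read-out is yeast growth inhibition, calculated against vehicle-only controls. The compound was applied to a strain engineered with DNA damage repair alterations.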
Consider `CCC(c1ccccc1)N1C(=O)c2ccccc2S1(=O)=O` (stereo not given), for which the growth inhibition is -3%.
Regarding `Cc1ccc2cc3ccccc3c(-c3ccccc3)c2c1`, the growth inhibition is -2%.
In the case of `CC(=O)Oc1ccc(C)cc1C(C)(C)C`, the growth inhibition is -1%.
On the same count and under the same terms, next, `CCCCCCCCCCC[N+](C)(C)CCCCCC[N+](C)(C)CCCCCCCCCCC`: 97% (active); `CCN(CC)CCCNc1nc(NCCCN(CC)CC)c2nc(-c3ccccc3)c(-c3ccccc3)nc2n1`: -6%.
The same measure, in the same setting: next, `O=[N+]([O-])c1cnc(Sc2cncc[n+]2[O-])s1`: 99% (active); `O=c1[nH]c(=O)c2cc([N+](=O)[O-])cc([N+](=O)[O-])c2[nH]1`: 5%; `O=C(NC(=O)C(F)(F)F)Nc1ccc(Cl)cc1`: -1%.
Regarding `O=[N+]([O-])c1ccc(S)c(Cl)c1`, the growth inhibition was 45%.
Regarding `CS(=O)(=O)n1c(C(O)c2ccccc2)nc2ccccc21` (stereo not given), the growth inhibition was 0%.
As to `O=C(NCc1ccccc1)C1C(=O)N(Cc2ccccc2)C(=O)/C1=N/O` (stereo not given), the growth inhibition was -2%.
`C[n+]1c(/C=C/c2ccccc2Cl)sc2ccccc21`: the growth inhibition was 98% (active).
With `CC(=O)c1ccc(Cl)c(N=Cc2cc(Br)ccc2O)c1`, the growth inhibition was 64%.
`O=C(c1ccc(Cl)cc1)c1ccc([N+](=O)[O-])cc1`: the growth inhibition is -3%.
Regarding `Nc1ccc2c(c1)[nH]c(=O)c1cc(Cl)c(Cl)cc12`, the growth inhibition was 53%.
On the same count and under the same terms, as for `COc1ccc(C2CC(c3c(O)ccc4ccccc34)=NN2)cc1OC` (stereo not given), the figure is -1%; as for `CC[N+]1(C)CCC(O)(c2ccc(Cl)c(Cl)c2)C(C(=O)c2ccc(Cl)c(Cl)c2)C1` (stereo not given), 7%; as for `Nc1nc(Cl)cc(NCC2(CO)CC(CCCc3ccccc3)C2)n1` (stereo not given), 23%.
`Nc1nc(-c2cc3cc(Cl)ccc3o2)cs1`: the growth inhibition was 51%.
With `O=C(N(c1ccc(Cl)cc1)c1ccc(Cl)cc1)C(Cl)(Cl)Cl`, the growth inhibition was 38%.
Still for that read-out and setting: next, `NC(CSSCC(N)C(=O)Nc1ccc2ccccc2c1)C(=O)Nc1ccc2ccccc2c1` (stereo not given): 68%.
Still for that read-out and setting: next, `O=C/C=C/c1cc([N+](=O)[O-])ccc1Cl`: -137%; `COc1cc(C(c2cc3c(cc2OC(C)=O)OCO3)C(C(C)=O)C(C)=O)cc(OC)c1OC(C)=O` (stereo not given): 3%; `CCCCc1ccc(Nc2nc(N)c3[nH]cnc3n2)cc1`: 22%.
For `O=C(O)/C=C/C(=O)Nc1cccc2ccccc12`, the growth inhibition was 26%.
On to `Cc1cc(O)c(C(=O)/C=C/c2ccnc3ccccc23)c(=O)o1`, for which the growth inhibition was 15%.
Same read-out and setting: next, `ONC1=Nc2ccccc2OCc2cc(Br)c(Br)cc2COc2ccccc2N=C1NO`: 31%; `NNC(=O)c1ccc(N)cc1O`: 0%.
As for `O=C(N/C(=C\c1ccc2c(c1)OCO2)c1nc2ccccc2s1)c1ccccc1`, the growth inhibition was 18%.
Still for that read-out and setting: next, `CC1=NN(C(=O)c2ccncc2)C(=O)C1N=Nc1ccc(C)c([N+](=O)[O-])c1` (stereo not given): 12%.
For `COc1ccc2nc3cc(Cl)ccc3c(Nc3nccs3)c2c1`, the growth inhibition was 6%.
On the same count and under the same terms, next, `S=C(S)NCCN1CCNCC1`: -4%.
The same measure, in the same setting: as for `ClCc1nc2ccccc2c2ccccc12`, the figure is 12%.
As to `ClC1=C(Cl)C(Cl)(C(Cl)(Cl)Cl)C(Cl)=C1Cl`, the growth inhibition was 99% (active).
`FC(F)(F)COP1(OCC(F)(F)F)=NP(OCC(F)(F)F)(OCC(F)(F)F)=NP(c2ccccc2)(c2ccccc2)=N1`: the growth inhibition was 11%.
Consider `CC(C)c1c(P(=O)(c2ccccc2)c2ccccc2)n(C)c2ccccc12`, for which the growth inhibition is -27%.
Turning to `CN(CCC1CCCCC1)CCC1CCCCC1`, the growth inhibition is 11%.
For `Cc1nc(Cl)nc(N)c1[N+](=O)[O-]`, the growth inhibition was 6%.
As for `Nc1ccc2[nH]c3ccccc3c2c1`, the growth inhibition was 0%.
On to `COc1ccc(NC(=O)CSC(N)=O)cc1`, for which the growth inhibition is 3%.

The test is the same for the next values; noted with them: S. cerevisiae mlh1 rad18 strain growth inhibition; at 50.0 µM (retest, dose inferred, filed as 5.0); active compounds read high.
Regarding `CCC(c1ccccc1)N1C(=O)c2ccccc2S1(=O)=O` (stereo not given), the growth inhibition was -2%.
As to `Cc1ccc2cc3ccccc3c(-c3ccccc3)c2c1`, the growth inhibition was 0%.
With `CC(=O)Oc1ccc(C)cc1C(C)(C)C`, the growth inhibition was 0%.
Regarding `CCCCCCCCCCC[N+](C)(C)CCCCCC[N+](C)(C)CCCCCCCCCCC`, the growth inhibition was 99% (active).
In the case of `CCN(CC)CCCNc1nc(NCCCN(CC)CC)c2nc(-c3ccccc3)c(-c3ccccc3)nc2n1`, the growth inhibition is 94% (active).
On the same count and under the same terms, as for `O=[N+]([O-])c1cnc(Sc2cncc[n+]2[O-])s1`, the figure is 99% (active).
In the case of `O=c1[nH]c(=O)c2cc([N+](=O)[O-])cc([N+](=O)[O-])c2[nH]1`, the growth inhibition is 38%.
For the compound `O=C(NC(=O)C(F)(F)F)Nc1ccc(Cl)cc1`, the growth inhibition is -1%.
For the compound `O=[N+]([O-])c1ccc(S)c(Cl)c1`, the growth inhibition is 95% (active).
As for `CS(=O)(=O)n1c(C(O)c2ccccc2)nc2ccccc21` (stereo not given), the growth inhibition is 1%.
Same read-out and setting: next, `O=C(NCc1ccccc1)C1C(=O)N(Cc2ccccc2)C(=O)/C1=N/O` (stereo not given): -3%; `C[n+]1c(/C=C/c2ccccc2Cl)sc2ccccc21`: 98% (active); `CC(=O)c1ccc(Cl)c(N=Cc2cc(Br)ccc2O)c1`: 96% (active).
Take `O=C(c1ccc(Cl)cc1)c1ccc([N+](=O)[O-])cc1`: the growth inhibition is 7%.
Turning to `Nc1ccc2c(c1)[nH]c(=O)c1cc(Cl)c(Cl)cc12`, the growth inhibition is 85% (active).
Turning to `COc1ccc(C2CC(c3c(O)ccc4ccccc34)=NN2)cc1OC` (stereo not given), the growth inhibition was 97% (active).
In the case of `CC[N+]1(C)CCC(O)(c2ccc(Cl)c(Cl)c2)C(C(=O)c2ccc(Cl)c(Cl)c2)C1` (stereo not given), the growth inhibition is 100% (active).
Still for that read-out and setting: next, `Nc1nc(Cl)cc(NCC2(CO)CC(CCCc3ccccc3)C2)n1` (stereo not given): 22%; `Nc1nc(-c2cc3cc(Cl)ccc3o2)cs1`: 79% (active).
Regarding `O=C(N(c1ccc(Cl)cc1)c1ccc(Cl)cc1)C(Cl)(Cl)Cl`, the growth inhibition is 74% (active).
`NC(CSSCC(N)C(=O)Nc1ccc2ccccc2c1)C(=O)Nc1ccc2ccccc2c1` (stereo not given): the growth inhibition was 99% (active).
Turning to `O=C/C=C/c1cc([N+](=O)[O-])ccc1Cl`, the growth inhibition was 86% (active).
As to `COc1cc(C(c2cc3c(cc2OC(C)=O)OCO3)C(C(C)=O)C(C)=O)cc(OC)c1OC(C)=O` (stereo not given), the growth inhibition was 11%.
Still for that read-out and setting: as for `CCCCc1ccc(Nc2nc(N)c3[nH]cnc3n2)cc1`, the figure is 40%; as for `O=C(O)/C=C/C(=O)Nc1cccc2ccccc12`, 44%.
For the compound `Cc1cc(O)c(C(=O)/C=C/c2ccnc3ccccc23)c(=O)o1`, the growth inhibition was 8%.
Turning to `ONC1=Nc2ccccc2OCc2cc(Br)c(Br)cc2COc2ccccc2N=C1NO`, the growth inhibition was 97% (active).
On the same count and under the same terms, next, `NNC(=O)c1ccc(N)cc1O`: -4%.
With `O=C(N/C(=C\c1ccc2c(c1)OCO2)c1nc2ccccc2s1)c1ccccc1`, the growth inhibition was 97% (active).
Still for that read-out and setting: next, `CC1=NN(C(=O)c2ccncc2)C(=O)C1N=Nc1ccc(C)c([N+](=O)[O-])c1` (stereo not given): 69%; `COc1ccc2nc3cc(Cl)ccc3c(Nc3nccs3)c2c1`: 94% (active).
Same read-out and setting: next, `S=C(S)NCCN1CCNCC1`: -1%; `ClCc1nc2ccccc2c2ccccc12`: 43%.
As to `ClC1=C(Cl)C(Cl)(C(Cl)(Cl)Cl)C(Cl)=C1Cl`, the growth inhibition is 98% (active).
On the same count and under the same terms, next, `FC(F)(F)COP1(OCC(F)(F)F)=NP(OCC(F)(F)F)(OCC(F)(F)F)=NP(c2ccccc2)(c2ccccc2)=N1`: 0%; `CC(C)c1c(P(=O)(c2ccccc2)c2ccccc2)n(C)c2ccccc12`: 96% (active).
For the compound `CN(CCC1CCCCC1)CCC1CCCCC1`, the growth inhibition is 89% (active).
On to `Cc1nc(Cl)nc(N)c1[N+](=O)[O-]`, for which the growth inhibition was 41%.
As for `Nc1ccc2[nH]c3ccccc3c2c1`, the growth inhibition was 29%.
Consider `COc1ccc(NC(=O)CSC(N)=O)cc1`, for which the growth inhibition is 12%.
